{"source": "PubChem BioAssay (NCATS)", "key": {"[1]": {"tested_on": "Zika virus NS2B-NS3 protease (unlinked complex)", "experiment": "Primary screen GU Rhodamine qHTS for Zika virus inhibitors: Unlinked NS2B-NS3 protease assay (AID 1347159); also: nearly all actives have a fitted effect of over 60% in size", "method_in_brief": "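Unlinked NS2B/NS3, 25 nM; Rhod110 peptide, 1.5 microM; compounds, up to 114 microM. Reaction run 15 min at RT in 10 mM Tris-HCl pH 8.0, 0.01% Tween 20; kinetic fluorescence change fitted with a 4-parameter Hill model.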"}, "[2]": {"tested_on": "Zika virus NS2B-NS3 protease (linked construct)", "experiment": "Primary screen NINDS Rhodamine qHTS for Zika virus inhibitors (AID 1347160); also: nearly all actives have a fitted effect of over 55% in size", "method_in_brief": "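Single-chain NS2B-NS3 protease, 25 nM, pH 8.0; compounds preincubated 15 min. Activity: Rhodamine110 release from 1.5 microM substrate over 15 min, room temperature, data fitted to 4-parameter Hill.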"}}, "note": "Inconclusive results are not listed. Where a call stands in place of a potency, no number is given. Active and inactive are the calls of the source. Calls follow the shape of the dose curve; as a rule, active = well fitted inhibition curve with a large enough effect; inconclusive = small, poorly fitted or top-dose-only effect; inactive = no such curve, though single readings can be large or run the other way.", "data": [{"smiles": "CCCn1cc2c(nc(NC(=O)Nc3ccc(OC)cc3)n3nc(-c4ccco4)nc23)n1", "values": [{"measurement": "Potency", "setting": "[1]", "value": "inactive"}, {"measurement": "Potency", "setting": "[2]", "value": "inactive"}]}, {"smiles": "Cc1nnc(-c2ccc(-c3ccc(C(=O)Nc4ccc(O)c(N5CCN(C)CC5)c4)cc3)c(C)c2)o1", "values": [{"measurement": "Potency", "setting": "[1]", "value": "inactive"}, {"measurement": "Potency", "setting": "[2]", "value": "inactive"}]}, {"smiles": "CC(=O)OC[C@]12[C@H](OC(C)=O)[C@H](OC(=O)c3ccccc3)[C@@H]3[C@@H](OC(C)=O)[C@]1(OC3(C)C)[C@H](C)C[C@H](OC(C)=O)[C@@H]2OC(=O)c1ccccc1", "values": [{"measurement": "Potency", "setting": "[1]", "value": "inactive"}, {"measurement": "Potency", "setting": "[2]", "value": "inactive"}]}, {"smiles": "O=C(NCc1ccc(OC(F)(F)F)cc1)C1c2c(F)cccc2C(=O)N1CCc1ccccn1", "note": "(centres undefined)", "values": [{"measurement": "Potency", "setting": "[1]", "value": "inactive"}, {"measurement": "Potency", "setting": "[2]", "value": "inactive"}]}, {"smiles": "N#Cc1ccc(COc2ccc(-c3cccc4nc(NC(=O)C5CC5)nn34)cc2)cn1", "values": [{"measurement": "Potency", "setting": "[1]", "value": "inactive"}, {"measurement": "Potency", "setting": "[2]", "value": "inactive"}]}, {"smiles": "CCCCCCOC(=O)/N=C(\\N)c1ccc(NCc2nc3cc(C(=O)N(CCC(=O)OCC)c4ccccn4)ccc3n2C)cc1", "values": [{"measurement": "Potency", "setting": "[1]", "value": "inactive"}, {"measurement": "Potency", "setting": "[2]", "value": "inactive"}]}, {"smiles": "C/C=C(/C=C(C)/C=C/C=C/C=C(\\C)C(=O)C12OC1C(O)(CCO)NC2=O)C(=O)OC", "note": "(centres undefined)", "values": [{"measurement": "Potency", "setting": "[1]", "value": "inactive"}, {"measurement": "Potency", "setting": "[2]", "value": "inactive"}]}, {"smiles": "COc1cccc(NCCC2(c3ccccc3)CC(C)(C)OC(C)(C)C2)c1", "values": [{"measurement": "Potency", "setting": "[1]", "value": "inactive"}, {"measurement": "Potency", "setting": "[2]", "value": "inactive"}]}, {"smiles": "Cc1ccc(NC(=O)c2ccc(CN3CCNCC3)cc2)cc1Nc1nccc(-c2cccnc2)n1", "values": [{"measurement": "Potency", "setting": "[1]", "value": "inactive"}, {"measurement": "Potency", "setting": "[2]", "value": "inactive"}]}, {"smiles": "CC1(C)SCCN(S(=O)(=O)c2ccc(Oc3ccncc3)cc2)[C@H]1C(=O)NO", "values": [{"measurement": "Potency", "setting": "[1]", "value": "inactive"}, {"measurement": "Potency", "setting": "[2]", "value": "inactive"}]}, {"smiles": "COc1ccc(NC(=O)c2ccc(-c3ccc(-c4nnc(C)o4)cc3C)cc2)cc1N1CCN(C)CC1", "values": [{"measurement": "Potency", "setting": "[1]", "value": "inactive"}, {"measurement": "Potency", "setting": "[2]", "value": "inactive"}]}, {"smiles": "COc1ccccc1C(=O)Nc1cccc(NC(=O)c2cccc(C)c2)c1", "values": [{"measurement": "Potency", "setting": "[1]", "value": "inactive"}, {"measurement": "Potency", "setting": "[2]", "value": "inactive"}]}]}
